Consider two compounds from PubChem BioAssay AID602241 (Southern Research Specialized Biocontainment Screening …, 2012).

The nature of this assay: Confirmatory cell based cytopathic effect inhibition, VEEV TC 83 infected cells (AID 602241). (Cytopathic effects are the visible damage that an infection or toxin causes in cultured cells.)

Results with a measured potency or affinity are listed apart. Calls of active or inactive are those of the source. The rule behind the calls is not given here.

`O=C(Oc1ccc2ccccc2c1Br)N1CCCCCC1`: the result was inactive.

For the compound `O=c1c2cc([N+](=O)[O-])ccc2nc(CN2CCN(c3ccccc3)CC2)n1-c1ccccc1F`, the outcome was inactive.
